Assay results published in PubChem BioAssay (EPA / NIEHS).
Inconclusive results are not listed. Active and inactive are the calls of the source. Rule for the calls, unless noted: active = hit-call score of the fitted dose curve at least 0.9, where 1 is the maximum; inconclusive = response in the unintended direction; inactive = score below 0.9.

Tests used:
[1] = ATG_TAL_CIS: Attagene CIS-FACTORIAL HepG2 Assay for human TAL Basal Promoter (AID 2282966; active = hit-call score of the fitted dose curve at least 0.9, where 1 is the maximum; inactive = score below 0.9;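 note: background control endpoint measuring basal TAL promoter reporter mRNA not a specific factor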); conditions: HepG2 Attagene cis-factorial TAL promoter reporter; actives raise or lower the signal
Method in brief: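 Fluorescence of labelled reporter cDNA fragments, resolved by capillary electrophoresis, gave the readout. Human HepG2 liver cells carried transiently transfected cis-element reporter units and were treated for 24 hours; activity was fitted bidirectionally against DMSO.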

[2] = ATG_TGFb_CIS: Attagene CIS-FACTORIAL HepG2 Assay for human Transforming Growth Factor (TGF) (AID 2282967; active = hit-call score of the fitted dose curve at least 0.9, where 1 is the maximum; inactive = score below 0.9); conditions: HepG2 Attagene CIS TGFb reporter, mRNA transcription; actives raise or lower the signal
Method in brief: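 Transient MRTU transfection of HepG2 (FuGene 6). Dose 24 h. TriZol RNA, oligo(dT) RT, PCR, 6-FAM primer extension, HpaI cut, CE. Bidirectional fit, DMSO = baseline.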

[3] = ATG_VDRE_CIS: Attagene CIS-FACTORIAL HepG2 Assay for human Vitamin D Receptor Element (VDRE) (AID 2282968; active = hit-call score of the fitted dose curve at least 0.9, where 1 is the maximum; inactive = score below 0.9); conditions: HepG2 VDRE cis-reporter transcription, actives raise or lower the signal
Method in brief: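 RT-PCR/CE readout of reporter mRNA; HepG2, transient transfection, 24 h dosing; DMSO baseline; bidirectional analysis.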

[4] = biological target: Estrogen receptor (Homo sapiens) (UniProt P03372); assay: ATG_ERa_TRANS: Attagene TRANS-FACTORIAL HepG2 Assay for human Estrogen Receptor alpha (ERa) (AID 2282970); conditions: HepG2 Attagene TRANS ERa GAL4 reporter, mRNA
Estrogen receptor (Homo sapiens), sequence (P03372 whole entry, looked up, the tested form may be a part): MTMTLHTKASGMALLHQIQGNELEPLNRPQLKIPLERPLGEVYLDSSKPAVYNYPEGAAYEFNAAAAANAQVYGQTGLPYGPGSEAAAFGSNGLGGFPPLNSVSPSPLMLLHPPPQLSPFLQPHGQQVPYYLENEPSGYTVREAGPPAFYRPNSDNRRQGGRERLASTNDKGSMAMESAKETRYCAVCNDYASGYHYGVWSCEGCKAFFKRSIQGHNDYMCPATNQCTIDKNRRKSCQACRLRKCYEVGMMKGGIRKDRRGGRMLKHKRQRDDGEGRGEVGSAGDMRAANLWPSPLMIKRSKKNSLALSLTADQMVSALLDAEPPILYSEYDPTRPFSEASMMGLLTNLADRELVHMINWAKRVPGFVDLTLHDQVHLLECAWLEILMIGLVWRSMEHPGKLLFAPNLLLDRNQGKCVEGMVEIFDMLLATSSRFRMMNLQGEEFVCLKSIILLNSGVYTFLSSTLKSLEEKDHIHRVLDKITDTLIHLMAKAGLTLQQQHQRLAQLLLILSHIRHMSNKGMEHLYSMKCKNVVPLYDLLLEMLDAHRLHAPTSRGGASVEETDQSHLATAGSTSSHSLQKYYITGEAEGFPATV
Method in brief: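 Human liver HepG2, transient transfection of multiple GAL4-UAS reporter units; TRANS format (exogenous NR-Gal4 chimera). 24 h dosing. Readout: reporter mRNA, RT-PCR, 6-FAM primer extension, HpaI digest, capillary electrophoresis. Positive direction vs DMSO.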

[5] = ATG_M_19_TRANS: Attagene TRANS-FACTORIAL HepG2 Assay for M19 Transcription Factor (Internal Marker) (AID 2282974); conditions: HepG2 Attagene TRANS-FACTORIAL M19 internal marker reporter
Method in brief: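 Multiplexed TRANS format: HepG2 liver cells bearing transient GAL4-UAS reporter units, chemical treatment 24 h, reporter transcripts quantified by RT-PCR plus capillary electrophoresis. DMSO defines baseline.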

[6] = ATG_GAL4_TRANS: Attagene TRANS-FACTORIAL HepG2 Assay for GAL4 (Internal Marker) (AID 2282976); conditions: HepG2 Attagene TRANS GAL4 internal marker reporter
Method in brief: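 First, HepG2 cells were transfected with reporter units under GAL4-UAS control. Next, they were treated with chemical for 24 h. Finally, RNA was reverse-transcribed, PCR-amplified, FAM-labelled and resolved by capillary electrophoresis, with induction scored against DMSO.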

[7] = biological target: Glucocorticoid receptor (Homo sapiens) (UniProt P04150); assay: ATG_GR_TRANS: Attagene TRANS-FACTORIAL HepG2 Assay for human Glucocorticoid Receptor (GR) (AID 2282978); conditions: HepG2 Attagene TRANS GR reporter, mRNA transcription;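 note: activators score as hits since higher reporter transcript over DMSO is fitted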
Glucocorticoid receptor (Homo sapiens), sequence (P04150 whole entry, looked up, the tested form may be a part): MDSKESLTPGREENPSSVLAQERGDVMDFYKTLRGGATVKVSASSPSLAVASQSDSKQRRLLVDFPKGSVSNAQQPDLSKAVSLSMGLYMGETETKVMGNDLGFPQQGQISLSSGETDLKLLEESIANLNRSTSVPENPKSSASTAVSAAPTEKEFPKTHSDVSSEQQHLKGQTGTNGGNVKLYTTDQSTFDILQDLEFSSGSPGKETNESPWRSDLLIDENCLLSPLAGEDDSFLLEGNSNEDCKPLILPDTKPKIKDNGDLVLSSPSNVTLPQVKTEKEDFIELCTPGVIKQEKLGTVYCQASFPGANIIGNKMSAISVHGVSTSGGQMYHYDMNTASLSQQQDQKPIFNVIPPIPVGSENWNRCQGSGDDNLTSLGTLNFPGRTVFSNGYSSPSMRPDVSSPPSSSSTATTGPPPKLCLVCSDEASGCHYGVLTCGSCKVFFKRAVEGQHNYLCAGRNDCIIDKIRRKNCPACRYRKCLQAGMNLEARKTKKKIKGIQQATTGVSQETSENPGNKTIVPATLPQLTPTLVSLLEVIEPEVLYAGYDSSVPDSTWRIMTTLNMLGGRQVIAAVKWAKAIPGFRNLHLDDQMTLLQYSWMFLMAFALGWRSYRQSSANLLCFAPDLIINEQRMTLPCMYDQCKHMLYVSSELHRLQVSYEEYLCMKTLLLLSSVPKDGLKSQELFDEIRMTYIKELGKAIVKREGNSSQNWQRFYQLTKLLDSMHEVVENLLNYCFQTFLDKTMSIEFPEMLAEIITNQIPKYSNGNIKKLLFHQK
Method in brief: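 Transiently transfected HepG2 cells express chimeric NR-GAL4 proteins acting on GAL4-UAS reporter units. Compounds are applied for 24 h. mRNA induction over DMSO is measured by capillary electrophoresis.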

[8] = biological target: Oxysterols receptor LXR-alpha (Homo sapiens) (UniProt Q13133); assay: ATG_LXRa_TRANS: Attagene TRANS-FACTORIAL HepG2 Assay for human Liver X Receptor alpha (LXRa) (AID 2282980); conditions: HepG2 Attagene TRANS reporter, LXRa transactivation
Oxysterols receptor LXR-alpha (Homo sapiens), sequence (Q13133 whole entry, looked up, the tested form may be a part): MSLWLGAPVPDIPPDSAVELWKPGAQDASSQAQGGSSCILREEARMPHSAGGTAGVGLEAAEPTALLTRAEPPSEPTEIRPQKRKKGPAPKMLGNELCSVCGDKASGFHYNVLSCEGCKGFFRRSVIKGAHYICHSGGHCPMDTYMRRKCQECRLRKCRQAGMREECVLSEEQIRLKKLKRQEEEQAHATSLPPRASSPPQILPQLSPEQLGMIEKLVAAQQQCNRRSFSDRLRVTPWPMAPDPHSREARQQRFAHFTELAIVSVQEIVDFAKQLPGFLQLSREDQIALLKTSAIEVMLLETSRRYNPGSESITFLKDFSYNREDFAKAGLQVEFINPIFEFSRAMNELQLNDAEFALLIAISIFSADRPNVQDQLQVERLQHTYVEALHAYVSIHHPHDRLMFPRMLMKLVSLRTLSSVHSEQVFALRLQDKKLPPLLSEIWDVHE
Method in brief: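 Transfect HepG2 with GAL4-UAS multiplex reporter constructs (TRANS format, chimeric receptor-GAL4); treat 24 h; extract RNA, reverse-transcribe, PCR-amplify, FAM-label, HpaI-digest; resolve fragments by capillary electrophoresis. Upward response vs DMSO.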

[9] = biological target: Oxysterols receptor LXR-beta (Homo sapiens) (UniProt P55055); assay: ATG_LXRb_TRANS: Attagene TRANS-FACTORIAL HepG2 Assay for human Liver X Receptor beta (LXRb) (AID 2282981); conditions: HepG2 Attagene TRANS GAL4-LXRb reporter, mRNA
Method in brief: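 In this TRANS format, exogenous chimeric NR-Gal4 protein activity, not endogenous factors, drives reporter expression in transfected human HepG2 cells. Exposure lasted 24 h; reporter mRNA was read by fluorescent capillary electrophoresis.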

[10] = ATG_M_06_TRANS: Attagene TRANS-FACTORIAL HepG2 Assay for M06 Transcription Factor (Internal Marker) (AID 2282983); conditions: HepG2 Attagene TRANS M06 internal marker reporter
Method in brief: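 Transfect HepG2 with MRTUs → dose compounds 24 h → isolate RNA, oligo(dT) RT → PCR with reporter primers → 6-FAM primer extension → HpaI digest → CE fragment analysis. Positive direction vs DMSO.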

[11] = ATG_M_32_TRANS: Attagene TRANS-FACTORIAL HepG2 Assay for M32 Transcription Factor (Internal Marker) (AID 2282984); conditions: HepG2 Attagene TRANS M32 internal marker reporter;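 note: transcript level of a background control reporter unit measured by RT-PCR and capillary electrophoresis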
Method in brief: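 Human hepatoma HepG2, transient MRTU transfection, 24 h treatment. RNA → RT-PCR → fluorescent primer extension → HpaI digest (2 h, 37 C) → CE. Positive-direction fit vs DMSO.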

[12] = biological target: Transcriptional activator Myb (Homo sapiens) (UniProt P10242); assay: ATG_Myb_CIS: Attagene CIS-FACTORIAL HepG2 Assay for human Myeloblastosis (Myb) Proto-Oncogene Transcription Factor (AID 2282986; active = hit-call score of the fitted dose curve at least 0.9, where 1 is the maximum; inactive = score below 0.9); conditions: HepG2 Attagene CIS-FACTORIAL Myb reporter transcription; actives raise or lower the signal
Transcriptional activator Myb (Homo sapiens), sequence (P10242 whole entry, looked up): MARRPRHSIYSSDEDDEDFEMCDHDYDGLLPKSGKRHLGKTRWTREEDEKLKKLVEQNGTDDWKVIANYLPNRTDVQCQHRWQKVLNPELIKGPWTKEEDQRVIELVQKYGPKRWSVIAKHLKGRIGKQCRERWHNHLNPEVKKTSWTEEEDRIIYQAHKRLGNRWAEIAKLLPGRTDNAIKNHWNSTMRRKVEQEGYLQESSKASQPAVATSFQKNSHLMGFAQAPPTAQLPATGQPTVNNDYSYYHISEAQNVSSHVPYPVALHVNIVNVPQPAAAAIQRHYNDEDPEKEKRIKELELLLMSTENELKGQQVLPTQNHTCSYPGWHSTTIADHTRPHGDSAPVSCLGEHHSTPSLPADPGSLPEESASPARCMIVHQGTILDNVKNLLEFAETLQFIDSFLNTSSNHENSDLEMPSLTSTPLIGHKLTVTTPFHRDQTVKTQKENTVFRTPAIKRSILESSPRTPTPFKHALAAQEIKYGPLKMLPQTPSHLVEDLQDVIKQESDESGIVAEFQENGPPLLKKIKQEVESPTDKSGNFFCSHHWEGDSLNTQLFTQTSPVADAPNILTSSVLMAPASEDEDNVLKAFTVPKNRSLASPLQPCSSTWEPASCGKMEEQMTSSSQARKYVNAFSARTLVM
Method in brief: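 Using HepG2 liver cells bearing transiently transfected cis-promoter reporter constructs, the assay measures induction or loss of reporter mRNA after 24 hours of dosing. Detection used fluorescently labeled RT-PCR products separated by capillary electrophoresis.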

[13] = biological target: Nuclear respiratory factor 1 (Homo sapiens) (UniProt Q16656); assay: ATG_NRF1_CIS: Attagene CIS-FACTORIAL HepG2 Assay for human Nuclear Respiratory Factor 1 (NRF1) Orphan Gene (AID 2282987; active = hit-call score of the fitted dose curve at least 0.9, where 1 is the maximum; inactive = score below 0.9); conditions: HepG2 NRF1 cis-element reporter, Attagene multiplex; actives raise or lower the signal
Nuclear respiratory factor 1 (Homo sapiens), sequence (Q16656 whole entry, looked up): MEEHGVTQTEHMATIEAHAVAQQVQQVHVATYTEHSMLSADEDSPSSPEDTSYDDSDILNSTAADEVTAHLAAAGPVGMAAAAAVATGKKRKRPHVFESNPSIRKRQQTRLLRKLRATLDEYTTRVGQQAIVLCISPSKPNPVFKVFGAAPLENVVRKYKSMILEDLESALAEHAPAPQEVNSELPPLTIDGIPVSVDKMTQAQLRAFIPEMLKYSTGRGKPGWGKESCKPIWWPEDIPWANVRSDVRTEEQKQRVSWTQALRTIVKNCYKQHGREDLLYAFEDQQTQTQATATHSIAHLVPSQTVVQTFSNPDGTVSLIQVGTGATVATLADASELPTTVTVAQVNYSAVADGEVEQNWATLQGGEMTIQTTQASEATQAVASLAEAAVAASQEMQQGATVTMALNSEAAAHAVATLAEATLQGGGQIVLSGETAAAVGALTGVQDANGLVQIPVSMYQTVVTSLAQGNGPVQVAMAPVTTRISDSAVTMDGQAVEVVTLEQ
Method in brief: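 Reporter mRNA induction or loss in HepG2 cells after 24 h dosing; cis-regulated reporter constructs report endogenous transcription-factor activity. Quantified by RT-PCR/capillary electrophoresis fluorescence, DMSO-referenced.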

[14] = biological target: X-box-binding protein 1 (Homo sapiens) (UniProt P17861); assay: ATG_Xbp1_CIS: Attagene CIS-FACTORIAL HepG2 Assay for human X-box Binding Protein 1 (XBP1) (AID 2282972; active = hit-call score of the fitted dose curve at least 0.9, where 1 is the maximum; inactive = score below 0.9); conditions: HepG2 XBP1 cis-element reporter, Attagene multiplex; actives raise or lower the signal
X-box-binding protein 1 (Homo sapiens), sequence (P17861 whole entry, looked up): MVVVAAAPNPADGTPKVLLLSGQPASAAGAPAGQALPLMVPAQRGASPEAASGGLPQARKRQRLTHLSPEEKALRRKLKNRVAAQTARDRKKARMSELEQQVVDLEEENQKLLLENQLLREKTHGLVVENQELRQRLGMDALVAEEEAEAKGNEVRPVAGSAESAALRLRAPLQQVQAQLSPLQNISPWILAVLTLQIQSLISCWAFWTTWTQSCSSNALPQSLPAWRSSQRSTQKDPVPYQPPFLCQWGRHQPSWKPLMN
Method in brief: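 HepG2 cells transiently transfected with multiple cis-element reporter units report endogenous TF activity; 24 h exposure, then reporter mRNA measured by RT-PCR, 6-FAM labelling, HpaI digestion and capillary electrophoresis. Bidirectional fitting versus DMSO.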

[15] = biological target: Hepatocyte nuclear factor 4-alpha (Homo sapiens) (UniProt P41235); assay: ATG_HNF4a_TRANS: Attagene TRANS-FACTORIAL HepG2 Assay for human Hepatocyte Nuclear Factor 4 alpha (HNF4a) (AID 2282982); conditions: HepG2 HNF4a transactivation reporter, mRNA readout
Hepatocyte nuclear factor 4-alpha (Homo sapiens), sequence (P41235 whole entry, looked up, the tested form may be a part): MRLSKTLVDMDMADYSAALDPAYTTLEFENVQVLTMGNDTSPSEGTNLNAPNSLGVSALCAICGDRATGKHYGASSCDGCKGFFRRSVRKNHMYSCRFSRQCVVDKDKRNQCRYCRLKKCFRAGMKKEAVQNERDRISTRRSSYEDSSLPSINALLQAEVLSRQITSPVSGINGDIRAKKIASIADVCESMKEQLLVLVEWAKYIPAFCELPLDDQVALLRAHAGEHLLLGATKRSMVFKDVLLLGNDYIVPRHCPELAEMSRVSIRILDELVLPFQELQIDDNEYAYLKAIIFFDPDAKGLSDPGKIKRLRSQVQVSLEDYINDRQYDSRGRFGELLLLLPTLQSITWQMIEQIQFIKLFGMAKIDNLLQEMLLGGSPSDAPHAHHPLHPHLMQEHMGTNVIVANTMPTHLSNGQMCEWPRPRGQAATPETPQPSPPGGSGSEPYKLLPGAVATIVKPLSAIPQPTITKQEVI
Method in brief: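 Cells used were human HepG2, transiently carrying GAL4-UAS reporter units read out against exogenous NR-GAL4 chimeras. Reporter transcript levels after 24 h dosing were quantified by fluorescent RT-PCR and capillary electrophoresis.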

[16] = biological target: Steroid hormone receptor ERR1 (Homo sapiens) (UniProt P11474); assay: ATG_ERRa_TRANS: Attagene TRANS-FACTORIAL HepG2 Assay for human Estrogen-Related Receptor alpha (ERRa) (AID 2282971); conditions: HepG2 Attagene TRANS reporter, ERRa transactivation
Method in brief: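 Reporter transcript induction was quantified by RT-PCR and capillary electrophoresis of FAM-labelled, HpaI-cut products after 24 h treatment of HepG2 cells carrying transiently transfected GAL4-UAS reporter units and an exogenous ERRa-Gal4 fusion; activity scored as increase over DMSO.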

[17] = biological target: Estrogen-related receptor gamma (Homo sapiens) (UniProt P62508); assay: ATG_ERRg_TRANS: Attagene TRANS-FACTORIAL HepG2 Assay for human Estrogen-Related Receptor gamma (ERRg) (AID 2282977); conditions: HepG2 Attagene TRANS reporter, ERRg transactivation;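 note: hits increase reporter signal over DMSO so potencies reflect activators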
Estrogen-related receptor gamma (Homo sapiens), sequence (P62508 whole entry, looked up, the tested form may be a part): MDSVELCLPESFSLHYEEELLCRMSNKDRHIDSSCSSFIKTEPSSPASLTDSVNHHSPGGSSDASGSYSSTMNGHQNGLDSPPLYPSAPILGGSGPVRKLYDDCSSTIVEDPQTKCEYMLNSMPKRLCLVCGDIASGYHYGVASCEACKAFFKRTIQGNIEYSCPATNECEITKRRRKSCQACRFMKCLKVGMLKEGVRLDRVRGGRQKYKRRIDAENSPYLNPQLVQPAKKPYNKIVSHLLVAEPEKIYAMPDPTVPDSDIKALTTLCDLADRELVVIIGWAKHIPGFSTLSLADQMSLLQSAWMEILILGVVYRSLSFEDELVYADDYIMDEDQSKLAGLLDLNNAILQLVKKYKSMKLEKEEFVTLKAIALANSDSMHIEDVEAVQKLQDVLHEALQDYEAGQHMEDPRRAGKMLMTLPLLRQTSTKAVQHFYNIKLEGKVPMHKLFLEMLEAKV
Method in brief: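 HepG2 cells transiently transfected with multiplexed GAL4-UAS reporter units driven by chimeric NR-Gal4 proteins; 24 h exposure. Reporter mRNA quantified by RT-PCR, fluorescent labelling, HpaI digestion and capillary electrophoresis; gain of signal vs DMSO.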

[18] = biological target: Bile acid receptor (Homo sapiens) (UniProt Q96RI1); assay: ATG_FXR_TRANS: Attagene TRANS-FACTORIAL HepG2 Assay for Farnesoid X Receptor (FXR) (AID 2282979); conditions: HepG2 Attagene TRANS FXR-GAL4 reporter transcription;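 note: hits raise reporter mRNA above DMSO so AC50 marks FXR activation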
Method in brief: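 Transient transfection of HepG2 with multiplexed GAL4-UAS reporter units; exogenous FXR-GAL4 chimera. Dose 24 h → TriZol RNA → oligo(dT) RT → PCR, 6-FAM primer extension, HpaI cut → CE. Gain vs DMSO.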

[19] = biological target: Nuclear receptor subfamily 4 group A member 2 (Homo sapiens) (UniProt P43354); assay: ATG_NURR1_TRANS: Attagene TRANS-FACTORIAL HepG2 Assay for human Nuclear Receptor Related Protein 1 (NURR1) (AID 2282985); conditions: HepG2 Attagene TRANS reporter, mRNA readout
Nuclear receptor subfamily 4 group A member 2 (Homo sapiens), sequence (P43354 whole entry, looked up): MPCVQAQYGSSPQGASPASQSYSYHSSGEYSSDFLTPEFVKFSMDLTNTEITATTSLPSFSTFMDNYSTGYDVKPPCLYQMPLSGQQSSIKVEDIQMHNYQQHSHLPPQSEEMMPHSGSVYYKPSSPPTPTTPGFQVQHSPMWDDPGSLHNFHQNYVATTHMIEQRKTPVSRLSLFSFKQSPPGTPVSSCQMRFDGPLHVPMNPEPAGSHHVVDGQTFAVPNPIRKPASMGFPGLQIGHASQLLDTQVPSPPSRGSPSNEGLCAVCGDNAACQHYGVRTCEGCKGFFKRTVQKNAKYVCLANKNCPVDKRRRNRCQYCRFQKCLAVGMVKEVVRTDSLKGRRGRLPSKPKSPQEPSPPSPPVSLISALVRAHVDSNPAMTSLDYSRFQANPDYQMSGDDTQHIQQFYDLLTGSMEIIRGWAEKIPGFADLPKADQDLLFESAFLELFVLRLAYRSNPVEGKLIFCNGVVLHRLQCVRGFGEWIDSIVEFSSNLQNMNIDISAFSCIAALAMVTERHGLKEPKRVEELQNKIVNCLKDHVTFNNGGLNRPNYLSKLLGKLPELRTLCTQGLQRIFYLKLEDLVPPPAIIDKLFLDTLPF
Method in brief: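 After 24 h chemical dosing, total RNA from transiently transfected HepG2 cells was reverse-transcribed and reporter cDNA PCR-amplified, FAM-labelled and analysed by capillary electrophoresis. Activity fitted in positive direction, DMSO as negative control.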

Measured: AC50

Nc1cc(N)cc(C(=O)O)c1
not listed: [14] | [15] | [16] | [17] | [18] | [19]
inactive: all other assays above

CC(O)C(C)O (stereo not given)
not listed: [4] | [11] | [16] | [17] | [18] | [19]
inactive: all other assays above

C=CC(=O)OCCn1c(=O)n(CCOC(=O)C=C)c(=O)n(CCOC(=O)C=C)c1=O
active: [3] 4.16 µM | [14] 8.6 µM
not listed: [4] | [5] | [8] | [19]
inactive: all other assays above

COc1cc(C=O)ccc1OC(=O)C(C)C
not listed: [4] | [8] | [11] | [15] | [16] | [18]
inactive: all other assays above

O=[N+]([O-])c1ccc(Nc2ccc(Nc3ccccc3)c(S(=O)(=O)O)c2)c([N+](=O)[O-])c1
active: [2] 148 µM | [14] 172 µM
not listed: [4] | [10] | [15] | [16] | [17] | [18] | [19]
inactive: all other assays above

CC(=O)[C@H]1CC[C@H]2[C@@H]3CC=C4C[C@@H](O)CC[C@]4(C)[C@H]3CC[C@]12C
active: [3] 22.6 µM | [4] 1.32 µM
not listed: [5] | [6] | [7] | [8] | [9] | [16] | [17]
inactive: all other assays above

CC(C)C[C@H]1C(=O)N2CCC[C@H]2[C@]2(O)O[C@](NC(=O)[C@@H]3C=C4c5cccc6[nH]c(Br)c(c56)C[C@H]4N(C)C3)(C(C)C)C(=O)N12
active: [1] 2.19 µM | [3] 1.3 µM | [19] 5.67 µM | [13] 3.24 µM
not listed: [4] | [8] | [9] | [10] | [15] | [18]
inactive: all other assays above

Clc1ccc(Cl)c(Cl)c1Cl
active: [2] 19.8 µM
not listed: [4] | [9] | [10] | [15] | [16] | [17] | [18]
inactive: all other assays above

CC(=O)/C=C/C1=C(C)CCCC1(C)C
active: [3] 3.58 µM
inactive: [1] | [2] | [4] | [14] | [8] | [10] | [19] | [12] | [13]

C=C(C)C(=O)NCCCN(C)C
inactive: [1] | [2] | [3] | [14] | [5] | [6] | [9] | [15] | [12] | [13]

C=C(C)C(=O)OCCOC(=O)CC(C)=O
not listed: [4] | [10] | [15] | [16] | [17] | [18] | [19]
inactive: all other assays above
